Results from the supplement of paper PMC6555819.

Assays:
Experiment in all cases: PBM binding z-score (relative to random genomic background probes); higher = stronger binding; sequences stand for … in GC…GCGATTGACAGCGTAGAATGAAGG
[1] = test system: RARg:RXRa (NR concentration 270 nM, RXRa partner concentration 90 nM)
In short: (§1)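 Custom Agilent 4×180K protein-binding microarrays carried double-stranded probes, each with a 34-nt variable region. These regions held direct-repeat seeds, single-nucleotide variants, half-site ablations and random human genomic background sequences. Ligand-free nuclear receptor dimers were incubated on the arrays for 1 h, antibodies against each partner (one per run) detected binding, and scanned fluorescence was regression-normalized. Binding z-scores take the random background probes as reference.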

[2] = test system: RARg homodimer (NR concentration 270 nM)
In short: as §1

[3] = test system: RXRa DBDmut IVT, anti-RXR (DBD mutation: RXRa K156A/R161A, NR concentration 90 nM)
In short: as §1

[4] = test system: RXRa homodimer (NR concentration 180 nM)
In short: as §1

[5] = test system: THRa:RXRa (NR concentration 90 nM, RXRa partner concentration 90 nM)
In short: as §1

[6] = test system: THRa homodimer (NR concentration 90 nM)
In short: as §1

[7] = test system: VDR homodimer (NR concentration 270 nM)
In short: as §1

| Sequence | PBM binding z-score [1] | PBM binding z-score [2] | PBM binding z-score [3] | PBM binding z-score [4] | PBM binding z-score [5] | PBM binding z-score [6] | PBM binding z-score [7] |
| --- | --- | --- | --- | --- | --- | --- | --- |
| CCTACTGGGCCTAAGGTCATTGATTCCAATGCTC | 3.16 | 2.83 | 1.17 | 3.44 | 3.88 | 4.55 | 2.68 |
| ACTTACGGGTCTACGAGGTTATAGCACGCGTATA | 0.863 | 0.586 | 0.937 | 1.32 | 1.83 | 0.82 | 1.55 |
| GCTTACAGGTCAAAGGTTATAGCATGAATAGAAT | 7.18 | 5.44 | 2.31 | 9.21 | 4.11 | 0.393 | 1.47 |
| CGTCTAAGGTCATAGGAGGTCAGTGAAGACAGAT | 7.35 | 7.8 | 4.42 | 7.22 | 5.51 | 4.81 | 4.89 |
| CCGAGGAGGTTACGAGGGGGCATTCAGTGCGAAT | 4.21 | 3.17 | 2.24 | 3.28 | 4.49 | 0.537 | 3.87 |
| AGAATGGGGTTACCAAAGATCAGGGAAACGCTTG | 2.9 | 1.43 | 1.25 | 4.79 | 3.07 | 0.513 | 0.217 |
| CGTCAAACTTCAACTAAGGTAACGTAAAGCACGC | 0.289 | 0.43 | 0.617 | 0.424 | 2.4 | 1.98 | 0.47 |
| GCTGCTAGGTCAACTGATGGCCAGCTAAAGCTCG | 4.59 | 5.33 | 1.01 | 2.75 | 2.89 | 0.674 | -0.329 |
| ATCGAAAGGTCGACCAGGTGAGTATACACCGTTT | 4.38 | 4.1 | 1.3 | 4.37 | 3.34 | 0.391 | 1.22 |
| TAGCCTAGGGCATTCAGGGGCCAGTATAGAAAGC | 1.99 | 1.1 | -0.766 | 0.0553 | 1.2 | -0.586 | -0.169 |
| CGTCAAAGTCCAAGGTAACGTAACAGAAAGCAGC | 0.398 | 1.1 | 1.15 | -0.0038 | 1.31 | 0.878 | 0.231 |
| AGAATGAGGTTACCAAAGTTCAGGGAAACGCTTG | 4.44 | 3.52 | 1.62 | 4.3 | 4.02 | 0.878 | 2.32 |
| CGTCCAAGGTCATAGAGGTCAGTGAATGCCGAGT | 7.06 | 7.75 | 4.4 | 7.55 | 4.38 | 3.51 | 7.8 |
| AATACAGGGTAACTAGGCCAGAGTAGGTACGAAT | 0.64 | 0.567 | -0.0804 | 0.664 | 0.631 | -0.0802 | 0.108 |
| CCTCGGAGGACAACAGGAGGTCATAGCTGCCAGA | 3.93 | 3.78 | 1.1 | 3.09 | 3.58 | 1.5 | 2.44 |
| AATACAAGGTCATCGTAGGCCAGAGTACGCACAG | 6.21 | 6.23 | 3.94 | 6.37 | 4.47 | 2.74 | 4.03 |
| CCTTACGGGTCAAGGTTATAGCCCGGGTGGTACG | 5.05 | 5.24 | -0.0321 | 5.76 | 3.1 | 0.694 | 1.24 |
| CGAACGAGGTCATGAGTTGATAGCAAATGCCGAT | 6.18 | 6.02 | 4.6 | 6.87 | 4.26 | 3.07 | 4.41 |
| CCTACTGGGCCAAAGGTGATTGATTCCAATGCTC | 0.547 | 0.234 | -0.2 | 0.624 | 0.0559 | -0.0264 | 0.165 |

| Sequence | PBM binding z-score [1] | PBM binding z-score [2] | PBM binding z-score [3] | PBM binding z-score [4] | PBM binding z-score [5] | PBM binding z-score [6] | PBM binding z-score [7] |
| --- | --- | --- | --- | --- | --- | --- | --- |
| AGTCAAAGTGCATCTAGGTAACGTAAGATATGCT | 1.07 | 1.23 | 1.55 | 0.663 | 1.31 | -0.154 | 0.36 |
| AATACAGGGTCACGAGGCCAGAGTAGGTACGAAT | 6.44 | 5.99 | 2.95 | 7.67 | 4.06 | 2.21 | 3.31 |
| GGAACGAGGTCATTCGAGTTGATAGCATGGCGAT | 6.09 | 6.21 | 4.87 | 7.11 | 4.76 | 2.26 | 6.31 |
| CGAACTAGGTCGTCCAGGACAGTGAATACATTGA | 0.869 | 1.08 | 1.02 | 0.72 | 2.27 | 0.874 | 0.591 |
| CCGAGTTGGTCAAGGTCACACACGCTATAGGTAC | 4.58 | 4.8 | 3.18 | 4.46 | 4.24 | 4.39 | 4.74 |
| GATATAGGGTCAGCTAGAGGCCAGAGTATGGAAA | 6.81 | 5.11 | 1.67 | 4.63 | 3.42 | 0.95 | 0.867 |
| CCTAGTGGGCCAAGGTCATTGATCAGTCAAAGCA | 3.74 | 3.3 | 1.05 | 3.2 | 3.45 | 2.05 | 2.91 |
| CCTAGTTGGTCAAGGTCACATACGCTATAGGTAC | 4.18 | 4.37 | 2.21 | 3.89 | 3.96 | 3.88 | 3.56 |
| TGTATGAGGTTAAAGATCAGGGAACGTGGCGTCG | 2.79 | 1.99 | 1.22 | 4.35 | 2.84 | 1.01 | 1.19 |
| TATTCAGGGTCAAAGGCCAGAGTACGAATGTCGA | 6.24 | 5.27 | 3.3 | 7.75 | 3.83 | 1.25 | 3.62 |
| ATATGTAGTTTATCGGGTCATTCAGTTTGCGCAT | 2.41 | 1.85 | 2.32 | 2.61 | 3.42 | 3.09 | 4.13 |
| ATCGAAAGGTCGTGAGGTAAGTATACAGAAAGGC | 4.63 | 3.93 | 1.25 | 5.18 | 3.09 | 1.01 | 1.24 |
| GCTAGTTGGTCAGTAAAATGTCACACACCGGTCG | 0.584 | 0.697 | 0.121 | 0.272 | -0.216 | -0.123 | 0.162 |
| AATACAGGGTCATCGTACGCCAGAGTACGCACAG | 5.65 | 4.81 | 3.46 | 6.92 | 3.87 | 1.73 | 4.17 |
| CCTACTGGGCCACTAAAGGTCATTGATTCAGTGA | 4.48 | 4.5 | 0.757 | 4.87 | 3.61 | 0.905 | 2.62 |
| ATATGTAGGTTAGGGGTCATTCAGGTTGGTTCGC | 5.63 | 4.38 | 2.85 | 7.75 | 3.99 | 2.88 | 6.78 |
| CTATGTGGGTTAAGGGGGTCATTCAGTTTGAAAG | 5.36 | 4.42 | 3.34 | 6.11 | 4.29 | 3.69 | 6.5 |
| ATCTCTAGGTTAAGATAGTTCAGTGAATGCAAAT | 1.73 | 1.87 | 0.534 | 1.14 | 1.81 | 0.578 | 0.933 |
| CCTACTGGACCAAGGTCATTGATCAGTCAAAGCA | 3.7 | 2.94 | 1.91 | 3.39 | 3.43 | 2.69 | 3.61 |

| Sequence | PBM binding z-score [1] | PBM binding z-score [2] | PBM binding z-score [3] | PBM binding z-score [4] | PBM binding z-score [5] | PBM binding z-score [6] | PBM binding z-score [7] |
| --- | --- | --- | --- | --- | --- | --- | --- |
| TAGCCTAGGTCATGCGGGCCAATATAGTGTCGGC | 3.98 | 4.36 | 0.554 | 3.1 | 3.14 | 0.979 | 0.902 |
| TAGCCTAGGTCATGCGGGACAGTATAGTGTCGGC | 3.95 | 4.49 | 0.879 | 3.05 | 3.04 | 0.939 | 1.16 |
| ATTTGTAGGTTACATCCGGGTCATTCAGGCTATG | 4.18 | 2.41 | 1.3 | 3.47 | 3.85 | 3.39 | 4.18 |
| ATCAAAAGGTCGAGGTGAGTATAGAGAAAGGGAA | 4.7 | 4.98 | 1.28 | 4.83 | 3.11 | 1.26 | 1.18 |
| ATATGTAGGTTAGGGTCAGTCAGAAAGTAGGGAA | 3.08 | 3.14 | 1.04 | 3.37 | 3.32 | 2.69 | 1.79 |
| TACCCTAGGTCATTCAGGGGCCAGTATAGAAAGC | 6.19 | 5.02 | 1.56 | 3.18 | 3.65 | 1.29 | 1.84 |
| GCTGCTAGGTCAACTGATGGTCATCTAAAGCTCG | 5.46 | 5.43 | 1.87 | 3.25 | 3.09 | 1.12 | 0.187 |
| GGAACGAGGGCAAAGTTCATAGCATCTGTCGACG | 5.71 | 3.92 | 3.54 | 6.27 | 3.03 | 0.017 | 4.43 |
| CAAACTAGGTCACAAAAGGTCAAAGTCGAATGAC | 7.42 | 8.02 | 2.52 | 7.78 | 4.76 | 2.22 | 3.98 |
| TCTATTAGTTGATTAGGGCAACCGAAACAGCGGA | 0.66 | 0.733 | 1.18 | 0.678 | 0.697 | 0.563 | 0.736 |
| ACTCGGTGGACAAAGGTCAGAGCTACGCCAGTGA | 4.58 | 4.49 | 0.0487 | 4.44 | 2.45 | -0.204 | 0.332 |
| CCTACTGGTCCAAGGTCATTGATCAGTCAAAGCA | 3.84 | 3.4 | 2 | 3.96 | 3.59 | 3.48 | 3.1 |
| TCTGCTAGGTCAACGTTGGTCAGCTAATCTGCTA | 3.78 | 4.83 | 1.06 | 2.32 | 3.21 | 0.755 | -0.37 |
| CGAACTAGGTCAAGGCCAGTGAATCTCCGCACGC | 3.79 | 4.63 | 1.47 | 2.73 | 3.12 | 0.958 | 0.111 |
| TATACAAGGTCAAAGGCCAGAGTACGAATGTCGA | 6.25 | 6.16 | 2.92 | 6.51 | 3.86 | 2.1 | 2.78 |
| TGAATGAGGTTAAATATCAGGGAACGTGGCGTCG | 2.18 | 1.43 | 1.95 | 2.84 | 2.38 | 0.583 | 1.02 |
| GCTAGTTGGTCAGTAAAAGGTGACACACCGGTCG | 1.58 | 1.17 | -0.429 | 0.87 | 0.938 | -0.422 | -0.475 |
| TCTCGGAGGACACCAAAGGTCAGAGCTCGACATC | 4.82 | 5.32 | 0.814 | 4.15 | 3.65 | 1.2 | 1.11 |
